Here are results for one molecule from ChEMBL document CHEMBL2218924, “A broad activity screen in support of a chemogenomic map for kinase signalling research and drug discovery” (Biochem J, 2013).

The target in assay [1] is T1, Ephrin type-A receptor 3 (Homo sapiens) (UniProt P29320).
T1 sequence (whole entry): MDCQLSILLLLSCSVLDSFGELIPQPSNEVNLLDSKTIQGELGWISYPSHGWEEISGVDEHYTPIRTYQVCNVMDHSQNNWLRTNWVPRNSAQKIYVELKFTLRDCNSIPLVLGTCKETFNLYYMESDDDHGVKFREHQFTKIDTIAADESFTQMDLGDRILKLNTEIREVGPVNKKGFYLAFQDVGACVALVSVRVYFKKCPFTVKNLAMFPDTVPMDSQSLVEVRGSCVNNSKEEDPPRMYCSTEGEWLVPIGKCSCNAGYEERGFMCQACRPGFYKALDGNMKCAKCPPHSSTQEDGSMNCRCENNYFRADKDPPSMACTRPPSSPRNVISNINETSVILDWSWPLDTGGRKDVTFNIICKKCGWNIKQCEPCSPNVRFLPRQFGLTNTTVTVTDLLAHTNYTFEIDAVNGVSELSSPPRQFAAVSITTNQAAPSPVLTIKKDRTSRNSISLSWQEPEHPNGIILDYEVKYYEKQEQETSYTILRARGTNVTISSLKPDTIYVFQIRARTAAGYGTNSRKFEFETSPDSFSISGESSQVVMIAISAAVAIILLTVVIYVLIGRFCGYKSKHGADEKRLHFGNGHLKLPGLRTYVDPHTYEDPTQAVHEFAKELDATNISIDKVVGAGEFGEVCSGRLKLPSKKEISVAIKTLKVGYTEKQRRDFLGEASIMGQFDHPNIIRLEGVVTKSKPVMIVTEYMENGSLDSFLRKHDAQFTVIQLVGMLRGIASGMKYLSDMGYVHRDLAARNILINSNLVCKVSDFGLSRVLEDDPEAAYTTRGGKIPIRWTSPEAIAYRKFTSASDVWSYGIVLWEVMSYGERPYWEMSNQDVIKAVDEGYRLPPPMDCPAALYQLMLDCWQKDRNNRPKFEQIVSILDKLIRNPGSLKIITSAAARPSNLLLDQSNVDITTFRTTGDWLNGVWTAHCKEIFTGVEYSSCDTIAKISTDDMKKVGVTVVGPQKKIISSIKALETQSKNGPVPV
The note with it: at 10 µM.

Assay [2] concerns the target Ephrin type-A receptor 4 (Homo sapiens) (UniProt P54764). To be noted: at 1 µM.
The target is the same in assay [3]. To be noted: at 10 µM.
The target in assay [4] is Ephrin type-A receptor 5 (Homo sapiens) (UniProt P54756). The note with it: at 1 µM.
Ephrin type-A receptor 5 (Homo sapiens), sequence (P54756 whole entry): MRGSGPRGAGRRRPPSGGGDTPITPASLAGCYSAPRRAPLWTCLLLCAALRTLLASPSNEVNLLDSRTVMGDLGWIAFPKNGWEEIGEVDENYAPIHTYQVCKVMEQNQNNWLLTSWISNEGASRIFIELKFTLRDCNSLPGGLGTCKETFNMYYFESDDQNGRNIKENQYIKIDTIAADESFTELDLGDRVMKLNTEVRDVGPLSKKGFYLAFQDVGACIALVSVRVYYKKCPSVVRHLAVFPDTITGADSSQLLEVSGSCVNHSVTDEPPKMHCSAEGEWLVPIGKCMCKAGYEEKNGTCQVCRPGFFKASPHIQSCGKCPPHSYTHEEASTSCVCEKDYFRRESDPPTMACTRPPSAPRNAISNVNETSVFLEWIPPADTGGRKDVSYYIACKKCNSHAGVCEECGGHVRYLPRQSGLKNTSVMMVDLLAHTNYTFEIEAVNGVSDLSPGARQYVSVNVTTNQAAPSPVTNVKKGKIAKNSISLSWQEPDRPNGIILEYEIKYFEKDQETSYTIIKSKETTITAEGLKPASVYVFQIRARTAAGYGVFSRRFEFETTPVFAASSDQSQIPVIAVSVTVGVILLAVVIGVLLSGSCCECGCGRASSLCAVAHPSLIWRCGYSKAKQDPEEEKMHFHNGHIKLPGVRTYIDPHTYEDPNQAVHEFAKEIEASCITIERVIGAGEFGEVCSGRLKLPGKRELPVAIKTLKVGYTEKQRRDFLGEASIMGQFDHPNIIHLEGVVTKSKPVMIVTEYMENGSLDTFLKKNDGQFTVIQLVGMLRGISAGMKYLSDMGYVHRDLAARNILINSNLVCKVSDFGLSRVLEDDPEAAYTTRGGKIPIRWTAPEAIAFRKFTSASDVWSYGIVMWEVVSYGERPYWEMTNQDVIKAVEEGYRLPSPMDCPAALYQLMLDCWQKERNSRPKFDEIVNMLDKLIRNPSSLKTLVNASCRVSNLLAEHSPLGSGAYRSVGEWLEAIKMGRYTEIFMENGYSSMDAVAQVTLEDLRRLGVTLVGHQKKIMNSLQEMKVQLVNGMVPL
The target is the same in assay [5]. To be noted: at 10 µM.
Assay [6] concerns the target Ephrin type-A receptor 7 (Homo sapiens) (UniProt Q15375). To be noted: at 1 µM.
For assay [7] the target is unchanged. The note with it: at 10 µM.
For assay [8], the target named is T2, Ephrin type-A receptor 8 (Homo sapiens) (UniProt P29322).
T2 sequence (whole entry): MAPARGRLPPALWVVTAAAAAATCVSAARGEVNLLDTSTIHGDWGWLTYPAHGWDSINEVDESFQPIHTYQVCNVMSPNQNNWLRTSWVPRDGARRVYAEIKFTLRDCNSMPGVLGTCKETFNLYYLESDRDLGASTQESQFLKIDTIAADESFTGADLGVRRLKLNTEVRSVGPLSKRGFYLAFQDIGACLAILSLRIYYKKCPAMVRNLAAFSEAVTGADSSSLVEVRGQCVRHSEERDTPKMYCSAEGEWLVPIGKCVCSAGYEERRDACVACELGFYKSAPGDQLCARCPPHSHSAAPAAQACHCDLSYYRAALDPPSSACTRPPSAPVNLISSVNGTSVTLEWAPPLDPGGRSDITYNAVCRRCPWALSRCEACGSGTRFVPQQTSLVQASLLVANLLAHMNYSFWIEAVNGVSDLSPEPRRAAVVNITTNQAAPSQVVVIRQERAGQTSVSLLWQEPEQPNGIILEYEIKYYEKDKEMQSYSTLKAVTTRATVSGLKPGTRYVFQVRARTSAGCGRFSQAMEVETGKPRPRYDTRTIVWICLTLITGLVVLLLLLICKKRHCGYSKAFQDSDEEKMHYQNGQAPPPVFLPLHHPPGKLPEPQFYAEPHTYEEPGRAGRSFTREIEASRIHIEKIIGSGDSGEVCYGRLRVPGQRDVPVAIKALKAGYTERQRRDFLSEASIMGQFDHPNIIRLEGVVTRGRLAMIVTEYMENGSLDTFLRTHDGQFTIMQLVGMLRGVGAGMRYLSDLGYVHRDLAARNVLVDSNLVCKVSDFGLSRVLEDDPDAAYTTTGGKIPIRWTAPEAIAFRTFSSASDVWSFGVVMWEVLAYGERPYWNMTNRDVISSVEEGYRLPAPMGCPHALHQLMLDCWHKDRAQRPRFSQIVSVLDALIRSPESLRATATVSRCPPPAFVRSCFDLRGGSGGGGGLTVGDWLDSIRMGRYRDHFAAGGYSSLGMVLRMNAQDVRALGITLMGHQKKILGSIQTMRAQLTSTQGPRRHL
To be noted: at 1 µM.

Assay [9] has as its target T2, Ephrin type-A receptor 8 (Homo sapiens). The note with it: at 10 µM.
Assay [10] deals with T3, Ephrin type-B receptor 1 (Homo sapiens) (UniProt P54762).
T3 sequence (whole entry): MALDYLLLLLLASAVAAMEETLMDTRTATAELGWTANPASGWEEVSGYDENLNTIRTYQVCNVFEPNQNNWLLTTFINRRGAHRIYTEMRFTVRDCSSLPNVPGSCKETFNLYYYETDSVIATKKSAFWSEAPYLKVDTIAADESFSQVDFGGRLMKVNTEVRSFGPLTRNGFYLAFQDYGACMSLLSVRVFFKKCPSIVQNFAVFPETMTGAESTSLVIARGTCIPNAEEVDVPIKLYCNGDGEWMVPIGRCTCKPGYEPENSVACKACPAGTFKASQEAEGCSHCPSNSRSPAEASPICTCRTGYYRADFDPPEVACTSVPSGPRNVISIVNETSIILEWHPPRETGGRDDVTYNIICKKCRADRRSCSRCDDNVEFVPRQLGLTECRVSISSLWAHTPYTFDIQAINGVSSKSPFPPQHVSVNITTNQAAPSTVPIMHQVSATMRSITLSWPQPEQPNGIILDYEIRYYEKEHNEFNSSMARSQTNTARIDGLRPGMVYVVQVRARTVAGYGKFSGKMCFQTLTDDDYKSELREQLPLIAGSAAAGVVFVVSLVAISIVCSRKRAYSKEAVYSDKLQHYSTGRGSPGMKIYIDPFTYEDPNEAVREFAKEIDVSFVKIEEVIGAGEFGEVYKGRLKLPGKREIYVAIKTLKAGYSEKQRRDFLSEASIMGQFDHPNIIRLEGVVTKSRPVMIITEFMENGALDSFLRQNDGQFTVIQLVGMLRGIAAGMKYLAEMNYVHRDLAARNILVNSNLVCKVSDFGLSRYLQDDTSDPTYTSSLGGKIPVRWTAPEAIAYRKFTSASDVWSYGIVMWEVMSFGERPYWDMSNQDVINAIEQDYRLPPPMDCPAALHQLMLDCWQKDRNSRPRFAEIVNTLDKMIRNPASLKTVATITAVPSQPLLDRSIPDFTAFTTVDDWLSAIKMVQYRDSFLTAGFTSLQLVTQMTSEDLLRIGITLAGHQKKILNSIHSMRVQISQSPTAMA
To be noted: at 1 µM.

In assay [11] the target is T3, Ephrin type-B receptor 1 (Homo sapiens). The note with it: at 10 µM.
For assay [12], the target named is T4, Ephrin type-B receptor 2 (Homo sapiens) (UniProt P29323).
T4 sequence (whole entry): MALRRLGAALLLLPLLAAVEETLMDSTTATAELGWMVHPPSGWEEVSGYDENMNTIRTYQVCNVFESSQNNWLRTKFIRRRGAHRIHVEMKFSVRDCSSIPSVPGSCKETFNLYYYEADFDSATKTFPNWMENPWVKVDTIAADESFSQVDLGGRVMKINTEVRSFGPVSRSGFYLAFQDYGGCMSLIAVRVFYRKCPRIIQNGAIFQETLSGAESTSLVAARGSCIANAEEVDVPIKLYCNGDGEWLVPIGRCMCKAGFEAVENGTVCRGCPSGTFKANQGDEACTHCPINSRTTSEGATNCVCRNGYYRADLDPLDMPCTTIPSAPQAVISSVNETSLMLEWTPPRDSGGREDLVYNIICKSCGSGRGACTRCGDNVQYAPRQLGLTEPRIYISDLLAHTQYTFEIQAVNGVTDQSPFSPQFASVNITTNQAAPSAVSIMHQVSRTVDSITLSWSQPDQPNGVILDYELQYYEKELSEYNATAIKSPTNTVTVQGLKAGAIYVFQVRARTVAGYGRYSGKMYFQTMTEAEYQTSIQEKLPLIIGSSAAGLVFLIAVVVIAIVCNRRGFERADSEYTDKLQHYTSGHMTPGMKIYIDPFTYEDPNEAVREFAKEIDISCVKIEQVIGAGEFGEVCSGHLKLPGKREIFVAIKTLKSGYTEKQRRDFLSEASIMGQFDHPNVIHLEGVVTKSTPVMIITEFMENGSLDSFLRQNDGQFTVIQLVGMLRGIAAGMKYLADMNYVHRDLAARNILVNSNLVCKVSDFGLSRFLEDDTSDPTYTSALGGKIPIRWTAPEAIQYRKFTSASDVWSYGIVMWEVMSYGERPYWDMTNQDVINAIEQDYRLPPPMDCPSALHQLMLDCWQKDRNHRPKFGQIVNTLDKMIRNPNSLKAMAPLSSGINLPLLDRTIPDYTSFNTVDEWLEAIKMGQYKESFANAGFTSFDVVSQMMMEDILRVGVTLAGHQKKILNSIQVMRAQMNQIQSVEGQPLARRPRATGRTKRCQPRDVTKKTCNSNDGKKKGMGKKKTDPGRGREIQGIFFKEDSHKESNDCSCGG
To be noted: at 1 µM.

The target of assay [13] is T4, Ephrin type-B receptor 2 (Homo sapiens). To be noted: at 10 µM.
For assay [14], the target named is T5, Ephrin type-B receptor 4 (Homo sapiens) (UniProt P54760).
T5 sequence (whole entry): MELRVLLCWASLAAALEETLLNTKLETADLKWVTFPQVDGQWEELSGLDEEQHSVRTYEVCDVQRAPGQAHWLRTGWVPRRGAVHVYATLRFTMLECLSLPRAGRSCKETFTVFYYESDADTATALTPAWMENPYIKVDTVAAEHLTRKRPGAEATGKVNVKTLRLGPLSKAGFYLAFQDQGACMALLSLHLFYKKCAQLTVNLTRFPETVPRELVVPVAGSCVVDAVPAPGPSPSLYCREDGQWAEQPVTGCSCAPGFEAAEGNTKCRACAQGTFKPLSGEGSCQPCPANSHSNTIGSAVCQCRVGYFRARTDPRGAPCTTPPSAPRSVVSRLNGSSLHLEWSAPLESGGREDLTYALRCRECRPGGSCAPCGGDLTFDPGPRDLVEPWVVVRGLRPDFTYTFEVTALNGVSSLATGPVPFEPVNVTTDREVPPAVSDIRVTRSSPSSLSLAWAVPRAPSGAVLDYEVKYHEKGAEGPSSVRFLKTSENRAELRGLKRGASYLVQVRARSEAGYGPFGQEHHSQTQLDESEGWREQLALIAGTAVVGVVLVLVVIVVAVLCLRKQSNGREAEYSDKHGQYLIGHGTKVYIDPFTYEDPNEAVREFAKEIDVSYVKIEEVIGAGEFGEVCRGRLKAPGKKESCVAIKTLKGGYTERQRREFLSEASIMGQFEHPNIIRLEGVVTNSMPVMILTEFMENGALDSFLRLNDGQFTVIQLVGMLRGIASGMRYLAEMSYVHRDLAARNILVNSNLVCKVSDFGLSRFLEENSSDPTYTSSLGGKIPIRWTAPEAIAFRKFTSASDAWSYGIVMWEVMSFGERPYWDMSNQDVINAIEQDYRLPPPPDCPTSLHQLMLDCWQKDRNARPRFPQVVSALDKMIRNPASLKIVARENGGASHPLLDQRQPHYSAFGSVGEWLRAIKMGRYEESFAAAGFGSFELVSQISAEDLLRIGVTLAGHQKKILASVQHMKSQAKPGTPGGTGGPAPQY
To be noted: at 1 µM.

The target in assay [15] is T5, Ephrin type-B receptor 4 (Homo sapiens). The note with it: at 10 µM.
In assay [16] the target is Focal adhesion kinase 1 (Homo sapiens) (UniProt Q05397). The note with it: at 1 µM.
Focal adhesion kinase 1 (Homo sapiens), sequence (Q05397 2-1052 limits assumed): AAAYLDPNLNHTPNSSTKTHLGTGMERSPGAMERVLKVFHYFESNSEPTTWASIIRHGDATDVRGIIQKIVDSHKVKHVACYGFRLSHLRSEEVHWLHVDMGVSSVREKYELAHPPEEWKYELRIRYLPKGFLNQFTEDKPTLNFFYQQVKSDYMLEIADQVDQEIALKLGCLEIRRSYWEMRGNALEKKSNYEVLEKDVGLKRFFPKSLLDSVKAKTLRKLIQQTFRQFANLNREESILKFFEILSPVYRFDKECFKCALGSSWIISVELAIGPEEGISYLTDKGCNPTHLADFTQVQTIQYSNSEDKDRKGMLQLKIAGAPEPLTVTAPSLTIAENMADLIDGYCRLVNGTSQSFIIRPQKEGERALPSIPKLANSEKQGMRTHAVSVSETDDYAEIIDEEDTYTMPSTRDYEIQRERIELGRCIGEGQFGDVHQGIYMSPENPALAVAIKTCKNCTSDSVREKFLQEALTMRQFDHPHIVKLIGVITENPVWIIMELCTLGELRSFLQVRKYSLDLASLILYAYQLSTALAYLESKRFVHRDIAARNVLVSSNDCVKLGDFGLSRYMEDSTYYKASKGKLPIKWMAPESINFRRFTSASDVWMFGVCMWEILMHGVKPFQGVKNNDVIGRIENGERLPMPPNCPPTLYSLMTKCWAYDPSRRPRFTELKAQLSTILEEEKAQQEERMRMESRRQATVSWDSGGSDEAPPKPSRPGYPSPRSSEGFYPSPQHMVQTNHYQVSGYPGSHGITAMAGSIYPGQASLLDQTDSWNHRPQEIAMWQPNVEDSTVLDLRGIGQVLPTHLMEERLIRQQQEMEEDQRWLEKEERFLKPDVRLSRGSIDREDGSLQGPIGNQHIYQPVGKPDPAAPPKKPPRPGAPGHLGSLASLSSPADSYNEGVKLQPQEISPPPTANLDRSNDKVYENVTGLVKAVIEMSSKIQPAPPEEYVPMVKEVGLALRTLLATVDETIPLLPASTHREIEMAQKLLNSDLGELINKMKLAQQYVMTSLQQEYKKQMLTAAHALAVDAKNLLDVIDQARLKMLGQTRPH

Ephrin type-A receptor 7 (Homo sapiens), sequence (Q15375 28-998 limits assumed): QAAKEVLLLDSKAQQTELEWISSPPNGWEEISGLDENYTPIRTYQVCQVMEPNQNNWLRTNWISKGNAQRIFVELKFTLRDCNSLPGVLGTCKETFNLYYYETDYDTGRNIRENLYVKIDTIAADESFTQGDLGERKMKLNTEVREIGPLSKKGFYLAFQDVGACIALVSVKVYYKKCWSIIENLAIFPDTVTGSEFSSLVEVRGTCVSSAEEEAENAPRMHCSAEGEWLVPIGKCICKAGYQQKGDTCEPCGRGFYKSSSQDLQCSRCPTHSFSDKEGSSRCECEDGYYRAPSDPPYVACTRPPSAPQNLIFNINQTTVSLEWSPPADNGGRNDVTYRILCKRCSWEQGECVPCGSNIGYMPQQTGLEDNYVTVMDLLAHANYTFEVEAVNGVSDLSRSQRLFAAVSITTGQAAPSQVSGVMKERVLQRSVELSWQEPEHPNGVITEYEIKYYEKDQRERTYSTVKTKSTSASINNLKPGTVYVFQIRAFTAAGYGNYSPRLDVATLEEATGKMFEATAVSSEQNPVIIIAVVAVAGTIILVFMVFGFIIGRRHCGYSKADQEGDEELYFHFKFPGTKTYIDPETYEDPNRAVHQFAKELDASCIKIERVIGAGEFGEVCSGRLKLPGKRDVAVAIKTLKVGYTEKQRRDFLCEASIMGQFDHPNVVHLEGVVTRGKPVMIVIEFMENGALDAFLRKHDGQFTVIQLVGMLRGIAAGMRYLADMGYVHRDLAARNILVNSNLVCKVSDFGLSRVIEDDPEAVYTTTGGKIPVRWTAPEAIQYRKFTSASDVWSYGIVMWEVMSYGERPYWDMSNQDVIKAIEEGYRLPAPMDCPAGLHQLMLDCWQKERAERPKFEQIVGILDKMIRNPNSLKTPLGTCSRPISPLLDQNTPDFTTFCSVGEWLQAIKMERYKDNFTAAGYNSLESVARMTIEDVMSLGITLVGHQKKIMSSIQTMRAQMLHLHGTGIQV
Ephrin type-A receptor 4 (Homo sapiens), sequence (P54764 whole entry): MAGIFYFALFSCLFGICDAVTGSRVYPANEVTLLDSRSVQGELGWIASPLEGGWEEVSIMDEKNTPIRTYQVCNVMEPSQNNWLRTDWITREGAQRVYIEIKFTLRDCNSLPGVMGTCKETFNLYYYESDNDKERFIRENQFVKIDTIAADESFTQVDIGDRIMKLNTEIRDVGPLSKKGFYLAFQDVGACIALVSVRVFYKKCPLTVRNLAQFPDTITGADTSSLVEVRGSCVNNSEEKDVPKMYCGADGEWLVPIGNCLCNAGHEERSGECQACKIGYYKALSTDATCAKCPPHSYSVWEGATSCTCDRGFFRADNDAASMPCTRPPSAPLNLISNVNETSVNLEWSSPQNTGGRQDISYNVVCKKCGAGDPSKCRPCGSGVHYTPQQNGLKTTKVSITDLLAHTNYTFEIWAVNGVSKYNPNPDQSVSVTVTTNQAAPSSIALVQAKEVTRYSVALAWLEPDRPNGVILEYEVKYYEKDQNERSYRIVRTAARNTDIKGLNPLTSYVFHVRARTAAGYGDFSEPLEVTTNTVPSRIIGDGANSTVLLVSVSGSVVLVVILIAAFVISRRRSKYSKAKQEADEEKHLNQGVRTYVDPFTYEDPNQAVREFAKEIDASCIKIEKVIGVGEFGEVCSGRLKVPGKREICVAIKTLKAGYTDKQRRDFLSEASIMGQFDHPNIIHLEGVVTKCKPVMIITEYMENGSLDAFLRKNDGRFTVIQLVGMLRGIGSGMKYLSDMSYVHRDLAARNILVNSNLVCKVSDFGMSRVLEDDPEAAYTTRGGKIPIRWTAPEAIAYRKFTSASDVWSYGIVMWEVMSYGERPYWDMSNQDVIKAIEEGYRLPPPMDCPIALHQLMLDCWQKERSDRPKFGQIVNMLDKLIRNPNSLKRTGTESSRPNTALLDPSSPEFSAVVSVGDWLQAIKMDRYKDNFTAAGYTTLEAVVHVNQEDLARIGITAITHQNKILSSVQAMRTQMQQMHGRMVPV

Regarding `CC(C)[C@H](CO)Nc1nc(Nc2cccc(Cl)c2)c2ncn(C(C)C)c2n1`, the residual activity (usually the share of the control activity or signal that is left under treatment) worked out at 31% in assay [1]; 95% in [2]; 47% in [3]; 83% in [4]; 14% in assay [5]; 76% in assay [6]. Besides, the residual activity in assay [7] stood at 28%; in assay [8], 85%; in assay [9], 46%; in assay [10] it was 63%; in [11], 15%; in assay [12], 71%. Also, the residual activity in assay [13] worked out at 3%; in [14], 37%; in assay [15] it was 4%; in [16] it was 65%.
